USP1 inh: inhibitors of human USP1/UAF1 deubiquitinase | O94782 | recombinant USP1/UAF1, Ub-Rhodamine cleavage fluorescence | Potency, µM (doses to about 57.1 µM), without a hit: at the highest dose activity change, negative = inhibition, usual class: inhibitors | 0.23% of 390,000 active; note: potency is the fitted concentration of half-maximal effect; % is set by controls: 0 for no effect and ±100 for the full control effect; nearly all actives have a fitted effect of over 60% in size
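High-throughput fluorogenic screen: 1nM USP1/UAF1 complex, Ub-Rho substrate 150nM final, 50mM HEPES pH 7.8 with 0.5mM EDTA, 0.1 mg/ml BSA, 1mM TCEP and 0.01% Tween-20.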
ATXN2 expr inh: ATXN2 expression inhibition; HEK-293 ATXN2-luciferase reporter, luminescence, 24 h; Potency, µM (doses to about 57 µM), for inactives: at the highest dose activity change, negative = inhibition, most hits filed as inhibitors; 0.72% of 360,000 active; note: potency is the fitted concentration of half-maximal effect; % is set by controls: 0 for no effect and ±100 for the full control effect; nearly all actives have a fitted effect of over 55% in size
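qHTS (up to 57 uM final) was run with 24 h compound exposure of reporter cells at 37 °C. Each well was multiplexed: SteadyGlo luminescence measured ATXN2-luciferase expression after a fluorogenic Gly-Phe-AFC viability readout (25 uM final).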
ATXN viability: reduces viability in counter-screen for ATXN expression inhibitors | S2 cells (HEK-293 line with an ATXN2-luciferase reporter) viability, CellTiter-Fluor protease fluorescence, 24 h | Potency, µM (highest dose often 56.7 µM), actives largely listed as cytotoxic | 0.49% of 400,000 active | AID 651635; note: potency is the fitted concentration of half-maximal effect; nearly all actives have a fitted effect of over 40% in size
IL1B secr inh: inflammasome signaling inhibition, IL-1 beta readout | activity change, % at 57.5 µM | THP-1 LPS/ATP IL-1B secretion, AlphaLISA, 16 h; hits give low values | 4.7% of 360,000 active | AID 743279; in the data active = activity change below about -50%; inconclusive = mostly about -30% to -49%; note: % is set by controls: 0 for no effect and ±100 for the full control effect
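THP-1 cells pretreated 1 hr with compounds (up to 57.5 uM final), then stimulated with LPS (250 ng/mL final) plus ATP (1.25 mM final); secreted IL-1B measured by AlphaLISA after 16 hr, decreased signal indicating inhibition.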
USP2a block: USP2a (human) protease inhibition; USP2 core, Ub-CHOP2 coupled fluorogenic reporter, 485/531; AID 463254; Potency, µM (titrated, usually from 38.3 µM), for inactives: at the top dose activity change, negative = inhibition, usual class: inhibitors; 0.01% of 330,000 active; O75604;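 note: potency is the fitted concentration of half-maximal effect; plate controls were DMSO wells for no effect and full inhibition by NEM control for full effect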
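Cell-free coupled assay: 10nM USP2 core preincubated 30min RT with compound in Tris-HCl pH 8.0/CaCl2/CHAPS buffer, then 25nM Ub-CHOP2 and 25nM reporter substrate; fluorescence (Ex 485/Em 531) read after 60min RT, normalized to NEM inhibition, concentration-response curves fitted.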
* marks the source's active call; other numbers are inactive results; i = inactive; ? = inconclusive; nt = no result shown; [ ] = remark or other dose. The list is not random: actives were taken first. Their share in the collection is about 4.8%. Unless noted, calls come from the whole dose curve; as a rule, active = well fitted curve in the direction sought with a large enough effect; inconclusive = small, poorly fitted or top-dose-only effect, or another doubt; inactive = no such curve, though single readings can be large; an effect the other way counts as inactive or inconclusive.

SMILES	USP1 inh	ATXN2 expr inh	ATXN viability	IL1B secr inh	USP2a block
C#CCn1c(COc2ccccc2C)nc2ccccc21	?	48%	i	nt	nt
Cc1cccc(NC(=S)NC2CC3CCCC(C2)N3Cc2cccs2)c1 (centres undefined)	11%	-25%	?	-78*	0%
CCCC(C(=O)NCCC(C)C)N(Cc1ccc(OC)cc1)C(=O)c1snc(C(N)=O)c1N (centres undefined)	-26%	15%	24µM*	-18	-7%
Cc1ccc2[nH]c(=O)c(CN(Cc3nnnn3Cc3ccccc3)C3CCCC3)cc2c1	-6%	?	?	-69*	-1%
Cc1cccc(CSc2nc(-c3cccc(C)c3)nc3c2Cc2c(CO)cnc(C)c2O3)c1	-24%	13%	i	nt	nt
Cc1ccc(OCC(=O)Nc2ccc3c(c2)nc(CCN2CCCCC2)n3C)cc1	-26%	nt	i	-61*	-3%
CCCOc1ccc2c(c1)C(=NN=C(N)N)c1cc(OCCC)ccc1-2	-9%	20µM*	25µM*	-97*	4%
CCCCN(CC)CCCNC(=S)Nc1ccc2nc(N3CCN(CC)CC3)cc(C)c2c1	-5%	?	?	?	1%
O=C(OCC(O)CO)c1ccccc1Nc1ccnc2cc(Cl)ccc12 (centres undefined)	-20%	-11%	i	-83*	-2%
Cc1ccc(S(=O)(=O)Nc2ccc3c(c2)nc(CCN2CCN(c4ccccn4)CC2)n3C)cc1	-18%	-5%	i	-13	2%
CCC(C)(C)c1ccc(Oc2cccc(C(=O)O)c2)cc1	?	61%	i	22	-22%
Cc1ccc(CN2CCOc3ccc(CN4CCC(O)(c5cccnc5)CC4)cc3C2)cc1C	nt	nt	i	nt	nt
COc1ccc(-n2nc3c(N4CCC(C(=O)NCc5ccccc5C)CC4)nnc(C)c3c2C)cc1	?	-5%	i	-95*	-1%
C[n+]1ccn(CC(=O)c2cccs2)c1	-1%	-2%	i	-3	2%
CCN(C(=O)COC(=O)/C=C/c1nc2ccccc2s1)c1c(N)n(Cc2ccccc2)c(=O)[nH]c1=O	0%	-11%	i	-60*	nt
Cc1ccc(-n2nc(C(C)(C)C)cc2NC(=O)Nc2ccc(OCCN3CCOCC3)c3ccccc23)cc1	nt	17%	i	nt	nt
COc1ccc(OCC(=O)Nc2cccc3ncccc23)cc1	-10%	-1%	i	-18	0%
CCOC(=O)c1cccc2c1-c1ccccc1/C2=N/O	-19%	-24%	i	-54*	-1%
c1ccc2c(c1)-c1cccc3cncc-2c13	-9%	-23%	i	-84*	nt
COc1ccc(CCNC(=O)Cn2c(=O)nc(-c3ccccc3)c3ccccc32)cc1OC	-15%	nt	nt	nt	nt
Cc1cc(OCC(=O)Nc2ccncc2)ccc1Cl	-17%	-13%	i	-6	0%
O=C(CSc1nc2ccccc2[nH]1)NCc1ccco1	?	31%	i	-1	0%
O=C1C=C(Nc2ccc(F)cc2)c2ccccc2C1=O	25µM*	?	i	0	1%
CC(C)c1ccc(/C=C2\SC(=O)N(CC(=O)NC3C=CS(=O)(=O)C3)C2=O)cc1 (centres undefined)	-14%	nt	?	-90*	-2%
COc1ccc(N2CCN(CC(O)COC(c3ccc(F)cc3)c3ccc(F)cc3)CC2)cc1 (centres undefined)	-10%	nt	?	-12	-2%
OC(COCC(F)(F)C(F)(F)C(F)(F)C(F)F)Cn1c2ccc(Cl)cc2c2cc(Cl)ccc21 (centres undefined)	?	?	?	-97*	-4%
CCCCCn1nnnc1C1(C)CCC(=O)N1Cc1ccco1 (centres undefined)	nt	nt	nt	15	nt
O=C1Nc2ccccc2-n2nnnc2C1N1CCN(C(=O)C2CCCO2)CC1 (centres undefined)	nt	nt	nt	23	nt
Cc1ccc(C(=O)CSc2nc(C(C)C)nc3ccccc23)cc1	-19%	2%[11.3 µM]	i	-18	1%

Source: PubChem
